About 6,500 targets were measured; listed, in parts, are those with a hit and a random draw of the rest. About 2% of all pairs of compound and target were hits.
What follows are targets tested with COC(=O)C#Cc1ccccc1 [methyl 3-phenylpropiolate] (assay: log2 ratio of iodoacetamide-alkyne labeling of the cysteine site, DMSO over compound (competition); higher = stronger covalent engagement of the cysteine by the compound, active = 1 or more). Details: 500 µM; treatment time 1 h; system: HEK293T cell lysate.
Outline: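 HEK293T lysate (2 mg/mL) was treated with DMSO or electrophile (500 µM, 1 h, ambient temperature), then iodoacetamide alkyne (1 h), clicked to sCIP-TMT reagents, pooled, trypsin-digested overnight at 37 °C, streptavidin-enriched and acid-eluted. Peptides were run on Orbitrap Eclipse LC-MS/MS with FAIMS and quantified in FragPipe. The log2 competition ratio per cysteine is mean control-channel over mean compound-channel reporter intensity. Duplicate channels and three replicates were used, and cysteines quantified in only one replicate were excluded.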

Sequence of UniProt P10599 (P10599 whole entry, looked up): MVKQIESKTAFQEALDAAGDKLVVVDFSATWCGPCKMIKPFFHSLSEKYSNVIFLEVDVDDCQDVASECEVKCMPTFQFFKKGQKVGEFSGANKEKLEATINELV
Sequence of UniProt P13861 (P13861 whole entry, looked up): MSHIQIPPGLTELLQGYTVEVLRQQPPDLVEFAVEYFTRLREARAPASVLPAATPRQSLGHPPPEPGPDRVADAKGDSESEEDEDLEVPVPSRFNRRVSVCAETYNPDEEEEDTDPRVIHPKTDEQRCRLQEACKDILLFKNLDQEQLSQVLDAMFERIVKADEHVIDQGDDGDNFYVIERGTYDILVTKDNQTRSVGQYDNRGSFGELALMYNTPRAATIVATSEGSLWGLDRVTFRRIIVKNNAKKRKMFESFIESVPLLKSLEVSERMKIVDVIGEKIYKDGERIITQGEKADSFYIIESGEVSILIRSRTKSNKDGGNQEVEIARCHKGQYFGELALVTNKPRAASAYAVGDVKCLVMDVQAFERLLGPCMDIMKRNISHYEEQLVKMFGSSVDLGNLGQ
Sequence of UniProt P26358 (P26358 whole entry, looked up): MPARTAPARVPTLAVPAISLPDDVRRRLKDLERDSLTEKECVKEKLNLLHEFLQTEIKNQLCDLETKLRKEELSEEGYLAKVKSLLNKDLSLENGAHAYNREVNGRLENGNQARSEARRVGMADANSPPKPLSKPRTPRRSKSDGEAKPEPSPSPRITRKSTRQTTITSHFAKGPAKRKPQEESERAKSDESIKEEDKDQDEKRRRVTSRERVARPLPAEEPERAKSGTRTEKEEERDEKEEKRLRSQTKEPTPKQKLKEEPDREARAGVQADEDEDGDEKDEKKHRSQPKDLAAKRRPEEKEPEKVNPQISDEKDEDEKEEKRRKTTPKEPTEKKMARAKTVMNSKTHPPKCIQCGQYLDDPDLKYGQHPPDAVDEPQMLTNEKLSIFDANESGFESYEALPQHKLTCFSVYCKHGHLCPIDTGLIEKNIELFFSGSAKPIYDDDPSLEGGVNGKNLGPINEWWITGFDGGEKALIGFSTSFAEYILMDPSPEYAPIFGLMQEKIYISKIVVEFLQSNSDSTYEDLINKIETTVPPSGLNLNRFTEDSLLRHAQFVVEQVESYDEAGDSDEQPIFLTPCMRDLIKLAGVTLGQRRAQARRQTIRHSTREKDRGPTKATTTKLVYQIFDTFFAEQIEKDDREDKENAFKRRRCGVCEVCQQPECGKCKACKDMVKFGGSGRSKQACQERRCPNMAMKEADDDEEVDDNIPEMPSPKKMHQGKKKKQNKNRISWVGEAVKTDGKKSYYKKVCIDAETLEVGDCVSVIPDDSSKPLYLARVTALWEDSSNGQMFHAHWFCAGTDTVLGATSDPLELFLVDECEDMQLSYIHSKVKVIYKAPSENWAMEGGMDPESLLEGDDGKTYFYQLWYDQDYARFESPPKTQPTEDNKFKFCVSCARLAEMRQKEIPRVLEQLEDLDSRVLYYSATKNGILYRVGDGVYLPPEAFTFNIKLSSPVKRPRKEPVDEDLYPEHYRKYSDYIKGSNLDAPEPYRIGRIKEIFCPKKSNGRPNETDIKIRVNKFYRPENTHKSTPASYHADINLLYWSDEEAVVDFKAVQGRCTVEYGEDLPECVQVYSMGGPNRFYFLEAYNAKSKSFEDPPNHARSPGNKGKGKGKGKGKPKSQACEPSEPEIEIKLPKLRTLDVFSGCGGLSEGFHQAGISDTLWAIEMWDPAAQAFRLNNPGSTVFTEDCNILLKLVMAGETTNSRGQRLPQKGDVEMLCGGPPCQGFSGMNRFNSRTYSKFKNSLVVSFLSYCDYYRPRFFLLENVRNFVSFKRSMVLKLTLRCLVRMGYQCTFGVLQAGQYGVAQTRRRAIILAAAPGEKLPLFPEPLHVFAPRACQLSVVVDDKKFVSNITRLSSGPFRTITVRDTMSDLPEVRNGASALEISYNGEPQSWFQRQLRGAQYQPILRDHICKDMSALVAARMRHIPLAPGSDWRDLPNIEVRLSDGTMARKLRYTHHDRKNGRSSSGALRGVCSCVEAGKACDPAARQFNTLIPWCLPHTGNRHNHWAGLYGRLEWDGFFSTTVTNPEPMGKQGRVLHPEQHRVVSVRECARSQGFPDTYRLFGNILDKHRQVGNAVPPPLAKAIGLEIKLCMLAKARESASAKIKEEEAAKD
Sequence of UniProt P46020 (P46020 whole entry): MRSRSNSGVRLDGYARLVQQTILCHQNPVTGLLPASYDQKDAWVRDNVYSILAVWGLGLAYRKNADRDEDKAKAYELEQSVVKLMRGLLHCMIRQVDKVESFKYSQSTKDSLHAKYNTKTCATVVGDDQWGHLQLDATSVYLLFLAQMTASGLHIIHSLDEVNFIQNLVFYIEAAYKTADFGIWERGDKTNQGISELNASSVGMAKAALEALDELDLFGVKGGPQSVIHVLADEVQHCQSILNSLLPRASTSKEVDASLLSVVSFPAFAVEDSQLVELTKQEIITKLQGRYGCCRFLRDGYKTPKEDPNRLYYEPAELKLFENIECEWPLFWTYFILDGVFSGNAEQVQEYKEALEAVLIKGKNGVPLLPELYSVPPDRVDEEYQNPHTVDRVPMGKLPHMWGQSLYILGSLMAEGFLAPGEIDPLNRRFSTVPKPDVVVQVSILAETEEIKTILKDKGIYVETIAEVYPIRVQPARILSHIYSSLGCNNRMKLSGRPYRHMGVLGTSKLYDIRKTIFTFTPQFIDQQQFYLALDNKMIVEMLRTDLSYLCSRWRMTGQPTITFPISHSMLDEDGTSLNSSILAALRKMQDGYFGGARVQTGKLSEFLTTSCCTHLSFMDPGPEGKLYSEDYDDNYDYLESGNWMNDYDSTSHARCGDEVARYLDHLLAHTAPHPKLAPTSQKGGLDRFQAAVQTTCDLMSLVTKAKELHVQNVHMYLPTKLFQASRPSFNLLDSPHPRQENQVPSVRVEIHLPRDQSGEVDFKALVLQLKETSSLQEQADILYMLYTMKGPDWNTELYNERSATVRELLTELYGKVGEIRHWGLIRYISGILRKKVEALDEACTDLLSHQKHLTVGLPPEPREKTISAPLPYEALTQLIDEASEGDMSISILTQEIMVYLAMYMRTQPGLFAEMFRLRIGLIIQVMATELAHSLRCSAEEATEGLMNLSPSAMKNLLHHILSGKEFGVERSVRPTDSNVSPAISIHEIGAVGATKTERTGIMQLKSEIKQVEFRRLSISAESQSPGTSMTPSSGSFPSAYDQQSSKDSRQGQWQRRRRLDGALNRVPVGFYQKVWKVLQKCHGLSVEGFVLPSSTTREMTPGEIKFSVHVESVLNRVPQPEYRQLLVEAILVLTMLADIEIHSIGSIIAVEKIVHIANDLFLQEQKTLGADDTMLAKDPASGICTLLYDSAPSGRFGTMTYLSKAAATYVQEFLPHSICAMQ
Sequence of UniProt P25205 (P25205 whole entry, looked up): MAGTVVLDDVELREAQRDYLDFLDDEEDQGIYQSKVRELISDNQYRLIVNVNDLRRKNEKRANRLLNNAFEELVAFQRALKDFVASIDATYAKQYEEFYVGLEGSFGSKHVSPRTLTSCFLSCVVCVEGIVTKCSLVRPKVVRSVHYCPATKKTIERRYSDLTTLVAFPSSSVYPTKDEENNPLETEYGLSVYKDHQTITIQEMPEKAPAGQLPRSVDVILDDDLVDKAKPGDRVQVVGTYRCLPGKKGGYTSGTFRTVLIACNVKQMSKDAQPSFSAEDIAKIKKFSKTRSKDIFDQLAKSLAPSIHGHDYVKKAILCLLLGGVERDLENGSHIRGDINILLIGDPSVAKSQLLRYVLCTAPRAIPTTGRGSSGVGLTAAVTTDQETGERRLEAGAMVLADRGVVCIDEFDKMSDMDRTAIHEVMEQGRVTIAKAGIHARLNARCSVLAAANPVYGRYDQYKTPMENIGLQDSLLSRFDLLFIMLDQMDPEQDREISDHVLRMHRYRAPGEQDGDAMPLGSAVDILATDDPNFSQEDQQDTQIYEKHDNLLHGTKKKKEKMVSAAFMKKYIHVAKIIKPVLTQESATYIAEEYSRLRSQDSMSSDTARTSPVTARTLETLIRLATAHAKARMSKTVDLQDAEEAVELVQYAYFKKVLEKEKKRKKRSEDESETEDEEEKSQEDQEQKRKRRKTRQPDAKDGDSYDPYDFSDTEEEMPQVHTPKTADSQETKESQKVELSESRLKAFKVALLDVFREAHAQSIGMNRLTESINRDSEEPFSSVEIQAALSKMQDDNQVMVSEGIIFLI
Sequence of UniProt P07954 (P07954 whole entry, looked up): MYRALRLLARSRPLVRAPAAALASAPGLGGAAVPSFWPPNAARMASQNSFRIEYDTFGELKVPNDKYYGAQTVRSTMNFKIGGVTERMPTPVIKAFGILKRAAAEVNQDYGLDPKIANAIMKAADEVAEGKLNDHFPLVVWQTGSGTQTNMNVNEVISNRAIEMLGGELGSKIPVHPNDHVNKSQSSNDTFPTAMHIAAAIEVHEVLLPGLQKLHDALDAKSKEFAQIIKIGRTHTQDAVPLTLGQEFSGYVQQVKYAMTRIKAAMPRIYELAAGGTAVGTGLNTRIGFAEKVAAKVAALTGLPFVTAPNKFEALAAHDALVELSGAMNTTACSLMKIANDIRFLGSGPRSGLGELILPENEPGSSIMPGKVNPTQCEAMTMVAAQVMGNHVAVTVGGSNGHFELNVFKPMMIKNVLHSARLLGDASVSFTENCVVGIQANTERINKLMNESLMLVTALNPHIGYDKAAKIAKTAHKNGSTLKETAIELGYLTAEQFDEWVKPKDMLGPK
Sequence of UniProt P27707 (P27707 whole entry, looked up): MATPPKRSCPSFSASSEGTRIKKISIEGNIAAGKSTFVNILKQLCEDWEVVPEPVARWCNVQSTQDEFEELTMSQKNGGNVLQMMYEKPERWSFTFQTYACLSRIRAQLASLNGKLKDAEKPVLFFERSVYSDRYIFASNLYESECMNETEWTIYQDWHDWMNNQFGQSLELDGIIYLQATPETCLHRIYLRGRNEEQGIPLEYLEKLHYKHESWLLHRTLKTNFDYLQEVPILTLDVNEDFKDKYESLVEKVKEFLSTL

| Target | log2 ratio of iodoacetamide-alkyne labeling |
| --- | --- |
| CARS C27 (UniProt P49589) | 0.454 (inactive) |
| UniProt P17812_C218 | -0.193 (inactive) |
| NF1 C383 (UniProt P21359) | 0.376 (inactive) |
| FH C333 (UniProt P07954) | 0.338 (inactive) |
| APEX1 C93 (UniProt P27695) | 0.0645 (inactive) |
| HNRNPM C694 (UniProt P52272) | 0.0717 (inactive) |
| HNRNPM C653 (UniProt P52272) | 0.0149 (inactive) |
| MCM3 C319 (UniProt P25205) | -0.032 (inactive) |
| RANBP2 C82 (UniProt P49792) | 0.564 (inactive) |
| ACADM C156 (UniProt P11310) | 0.666 (inactive) |
| SMC2 C585 (UniProt O95347) | 0.258 (inactive) |
| MBD4 C268 (UniProt O95243) | 1.12 (active) |
| PFKL C170 (UniProt P17858) | 0.343 (inactive) |
| CBX5 C133 (UniProt P45973) | 0.17 (inactive) |
| FASN C1127 (UniProt P49327) | 0.394 (inactive) |
| PHKA1 C1082 (UniProt P46020) | 0.236 (inactive) |
| PRKAR2A C128 (UniProt P13861) | 0.00919 (inactive) |
| DCK C9 (UniProt P27707) | 1.15 (active) |
| UniProt P49840_C398 | 0.241 (inactive) |

| Target | log2 ratio of iodoacetamide-alkyne labeling |
| --- | --- |
| UniProt P26639_C107 | 0.12 (inactive) |
| SP1 C604 (UniProt P08047) | -0.0454 (inactive) |
| DNMT1 C1226 (UniProt P26358) | -0.0963 (inactive) |
| GALK1 C351 (UniProt P51570) | 0.243 (inactive) |
| TXN C35 (UniProt P10599) | 1.14 (active) |
| ACAA2 C128 (UniProt P42765) | 1.22 (active) |
| GMPS C137 (UniProt P49915) | 0.217 (inactive) |
| UniProt O96017_C539 | 0.494 (inactive) |
| UniProt P25705_C244 | 0.205 (inactive) |
| MCM5 C219 (UniProt P33992) | 1.34 (active) |
| HCFC1 C1895 (UniProt P51610) | 1.09 (active) |
| FASN C1992 (UniProt P49327) | 0.0894 (inactive) |
| SLC7A1 C628 (UniProt P30825) | 0.105 (inactive) |
| RPS5 C66 (UniProt P46782) | 2.5 (active) |
| UniProt P0DN79_C15 | 2.27 (active) |
| U2AF1L5 C67 (UniProt P0DN76) | 0.366 (inactive) |
| PEX5 C11 (UniProt P50542) | 0.204 (inactive) |
| IMPDH2 C95 (UniProt P12268) | -0.293 (inactive) |
